# From PubChem BioAssay (EPA / NIEHS)
# The source made the active and inactive calls. How the source made its calls: active means hit-call score of the fitted dose curve at least 0.9, where 1 is the maximum; inactive means score below 0.9.
# Legend:
# [1] = read-out: Cytochrome P450 (CYP1A1), CYP1A1 (gene 1543); test: LTEA_HepaRG_CYP1A1: Life Technologies and Expression Analysis (LTEA) Assay for Cytochrome P450 (CYP1A1) using HepaRG (AID 2283454); details: mRNA level, 48 h; actives raise or lower the signal
# How it was run: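 Differentiated HepaRG cells in serum-free induction medium were exposed in duplicate for 48 h to eight half-log concentrations up to 100 uM in 0.5% DMSO. CYP1A1 mRNA was quantified by TaqMan qRT-PCR, normalized to ACTB, GAPDH and POLR2A.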
# [2] = read-out: CFLAR gene, CFLAR (gene 8837); test: LTEA_HepaRG_CFLAR: Life Technologies and Expression Analysis (LTEA) Assay for CFLAR gene using HepaRG (AID 2283455); details: mRNA level, 48 h; actives raise or lower the signal
# How it was run: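 HepaRG, 48 h exposure, 8-pt conc-response (100 uM top, half-log), 0.5% DMSO vehicle, duplicates. CFLAR expression by qRT-PCR; ACTB/GAPDH/POLR2A normalization; gain or loss fit vs DMSO baseline.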
# [3] = read-out: Forkhead box O1 (FOXO1), FOXO1 (gene 2308); test: LTEA_HepaRG_FOXO1: Life Technologies and Expression Analysis (LTEA) Assay for Forkhead box O1 (FOXO1) using HepaRG (AID 2283456); details: mRNA level, 48 h; actives raise or lower the signal
# How it was run: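 Readout is FOXO1 transcript level by multiplexed qRT-PCR against three housekeeping genes, curve-fitted in both directions relative to 0.5% DMSO vehicle. Human HepaRG cultures received chemicals for 48 h, up to 100 uM in half-log steps.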
# [4] = read-out: growth arrest and DNA damage 45 (GADD45A), GADD45A (gene 1647); test: LTEA_HepaRG_GADD45A: Life Technologies and Expression Analysis (LTEA) Assay for growth arrest and DNA damage 45 (GADD45A) using HepaRG (AID 2283458); details: mRNA level, 48 h; actives raise or lower the signal
# How it was run: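 Differentiated HepaRG cells exposed 48 h in serum-free induction medium to 8 concentrations, top 100 uM in half-log steps, 0.5% DMSO. GADD45A mRNA quantified by qRT-PCR, normalized to ACTB, GAPDH and POLR2A; bidirectional fit versus DMSO.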
# [5] = read-out: Forkhead box O3 (FOXO3), FOXO3 (gene 2309); test: LTEA_HepaRG_FOXO3: Life Technologies and Expression Analysis (LTEA) Assay for Forkhead box O3 (FOXO3) using HepaRG (AID 2283459); details: mRNA level, 48 h; actives raise or lower the signal
# How it was run: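 HepaRG, 48 h post-dose; 8 conc., half-log from 100 uM, 0.5% DMSO, duplicates; serum-free induction medium. Readout: FOXO3 mRNA, TaqMan qRT-PCR, housekeeping-normalized. Bidirectional curve fit vs DMSO baseline.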
# [6] = read-out: ABC Transporter (ABCB1), ABCB1 (gene 5243); test: LTEA_HepaRG_ABCB1: Life Technologies and Expression Analysis (LTEA) Assay for ABC Transporter (ABCB1) using HepaRG (AID 2283460); details: mRNA level, 48 h; actives raise or lower the signal
# How it was run: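 Expression of ABCB1 was quantified by qRT-PCR against three housekeeping genes after human HepaRG cultures received test chemicals for 48 hours. Concentrations spanned eight half-log steps topping at 100 uM in 0.5% DMSO; gain or loss of signal was fitted relative to vehicle.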
# [7] = read-out: growth arrest and DNA damage 45 (GADD45B), GADD45B (gene 4616); test: LTEA_HepaRG_GADD45B: Life Technologies and Expression Analysis (LTEA) Assay for growth arrest and DNA damage 45 (GADD45B) using HepaRG (AID 2283461); details: mRNA level, 48 h; actives raise or lower the signal
# How it was run: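 Differentiated HepaRG cells, plated 48 h then switched to serum-free induction medium, were exposed 48 h in duplicate to eight half-log concentrations from 100 uM in 0.5% DMSO; mRNA quantified by qRT-PCR, normalized to ACTB/GAPDH/POLR2A, bidirectional fit versus DMSO.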
# [8] = read-out: ABC Transporter (ABCC3), ABCC3 (gene 8714); test: LTEA_HepaRG_ABCC3: Life Technologies and Expression Analysis (LTEA) Assay for ABC Transporter (ABCC3) using HepaRG (AID 2283462); details: mRNA level, 48 h; actives raise or lower the signal
# How it was run: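 HepaRG cells in serum-free induction medium were exposed for 48 h in duplicate to 8-point half-log concentrations topping at 100 uM in 0.5% DMSO. ABCC3 mRNA was measured by qRT-PCR normalized to ACTB, GAPDH and POLR2A, with bidirectional fitting versus DMSO.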
# [9] = CEETOX_H295R_TESTO: CeeTox H295R High-throughput Steroidogenesis Assay for Testosterone (TESTO) (AID 2283457); details: actives raise or lower the signal;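 on AC50: cells exposed to chemicals for 48 h before medium collection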
# How it was run: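 H295R human adrenal cells in DMEM/F12 with ITS+ and Nu-Serum, exposed to chemicals for 48 h. Testosterone in medium measured by MTBE extraction, reverse-phase HPLC-MS/MS; bidirectional fit versus DMSO baseline. MTT viability checked in same wells.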
# [10] = read-out: ABC Transporter (ABCB11), ABCB11 (gene 8647); test: LTEA_HepaRG_ABCB11: Life Technologies and Expression Analysis (LTEA) Assay for ABC Transporter (ABCB11) using HepaRG (AID 2283463); details: mRNA level, 48 h; actives raise or lower the signal
# How it was run: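 ABCB11 transcript levels are read by Fluidigm TaqMan qRT-PCR after 48 h chemical treatment of human HepaRG cells. Concentrations span 100 uM downward in half-log steps with 0.5% DMSO; gain or loss is fitted against DMSO controls.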
smiles,measurement,setting,value
FC(F)C(F)(F)OCC(Cn1cncn1)c1ccc(Cl)cc1Cl (stereo not given),AC50,[1],3.17 µM (active)
same,AC50,[2],78.4 µM (active)
same,AC50,[3],75.3 µM (active)
same,AC50,[4],74.2 µM (active)
same,outcome,[5],inactive
same,outcome,[6],inactive
same,outcome,[7],inactive
same,AC50,[8],21.1 µM (active)
COP(=O)(OC)SCn1c(=O)oc2cc(Cl)cnc21,AC50,[1],38.6 µM (active)
same,outcome,[2],inactive
same,outcome,[3],inactive
same,AC50,[4],0.029 µM (active)
same,outcome,[5],inactive
same,outcome,[6],inactive
same,outcome,[7],inactive
same,outcome,[8],inactive
C#CCC1=C(C)C(OC(=O)C2C(C=C(C)C)C2(C)C)CC1=O (stereo not given),AC50,[1],49.8 µM (active)
same,outcome,[2],inactive
same,outcome,[3],inactive
same,outcome,[4],inactive
same,outcome,[5],inactive
same,outcome,[6],inactive
same,outcome,[7],inactive
same,outcome,[8],inactive
Nc1nc(N)nc(NC2CC2)n1,AC50,[1],50 µM (active)
same,outcome,[2],inactive
same,outcome,[3],inactive
same,outcome,[4],inactive
same,outcome,[5],inactive
same,outcome,[6],inactive
same,outcome,[7],inactive
same,outcome,[8],inactive
CCc1cnc(C2=NC(C)(C(C)C)C(=O)N2)c(C(=O)O)c1 (stereo not given),outcome,[1],inactive
same,outcome,[2],inactive
same,outcome,[3],inactive
same,outcome,[4],inactive
same,outcome,[5],inactive
same,outcome,[6],inactive
same,outcome,[7],inactive
same,outcome,[8],inactive
CSC1=N[C@@](C)(c2ccccc2)C(=O)N1Nc1ccccc1,outcome,[1],inactive
same,outcome,[2],inactive
same,AC50,[3],31.2 µM (active)
same,AC50,[4],32 µM (active)
same,outcome,[5],inactive
same,outcome,[6],inactive
same,outcome,[7],inactive
same,AC50,[8],23.2 µM (active)
CC1=NNC(=O)N(/N=C/c2cccnc2)C1,AC50,[1],27.5 µM (active)
same,outcome,[2],inactive
same,outcome,[3],inactive
same,outcome,[4],inactive
same,outcome,[5],inactive
same,outcome,[6],inactive
same,outcome,[7],inactive
same,outcome,[8],inactive
C#CC(C)(C)NC(=O)c1cc(Cl)cc(Cl)c1,AC50,[1],33 µM (active)
same,outcome,[2],inactive
same,outcome,[3],inactive
same,outcome,[4],inactive
same,outcome,[5],inactive
same,AC50,[6],50 µM (active)
same,outcome,[7],inactive
same,outcome,[8],inactive
CCCSP(=O)(OCC)SCCC,AC50,[1],40.8 µM (active)
same,outcome,[2],inactive
same,outcome,[3],inactive
same,outcome,[9],inactive
same,outcome,[4],inactive
same,outcome,[5],inactive
same,outcome,[6],inactive
same,outcome,[7],inactive
same,outcome,[8],inactive
same,outcome,[10],inactive
CC(Oc1cccc(Cl)c1)C(=O)O (stereo not given),outcome,[1],inactive
same,outcome,[2],inactive
same,outcome,[3],inactive
same,outcome,[4],inactive
same,outcome,[5],inactive
same,outcome,[6],inactive
same,outcome,[7],inactive
same,outcome,[8],inactive
CSc1nc(NC(C)C)nc(NC(C)C)n1,AC50,[1],22.4 µM (active)
same,outcome,[2],inactive
same,outcome,[3],inactive
same,outcome,[4],inactive
same,outcome,[5],inactive
same,AC50,[6],3.25 µM (active)
same,outcome,[7],inactive
same,outcome,[8],inactive
CNC(=O)ON=C(SC)C(=O)N(C)C,outcome,[1],inactive
same,outcome,[2],inactive
same,outcome,[3],inactive
same,outcome,[9],inactive
same,outcome,[4],inactive
same,outcome,[5],inactive
same,outcome,[6],inactive
same,outcome,[7],inactive
same,outcome,[8],inactive
same,outcome,[10],inactive
CCOP(=O)(OCC)Oc1cc(C)nc(C(C)C)n1,AC50,[1],50.2 µM (active)
same,outcome,[2],inactive
same,outcome,[3],inactive
same,outcome,[4],inactive
same,outcome,[5],inactive
same,outcome,[6],inactive
same,outcome,[7],inactive
same,outcome,[8],inactive
CCOP(=O)(NC(C)C)Oc1ccc(SC)c(C)c1 (stereo not given),AC50,[1],50 µM (active)
same,outcome,[2],inactive
same,outcome,[3],inactive
same,AC50,[9],26.2 µM (active)
same,outcome,[4],inactive
same,outcome,[5],inactive
same,outcome,[6],inactive
same,outcome,[7],inactive
same,outcome,[8],inactive
same,AC50,[10],5.28 µM (active)
CNC(=O)ON=C(C)SC,outcome,[1],inactive
same,outcome,[2],inactive
same,outcome,[3],inactive
same,outcome,[4],inactive
same,outcome,[5],inactive
same,outcome,[6],inactive
same,outcome,[7],inactive
same,outcome,[8],inactive
CCC(CC)Nc1c([N+](=O)[O-])cc(C)c(C)c1[N+](=O)[O-],AC50,[1],29.8 µM (active)
same,outcome,[2],inactive
same,outcome,[3],inactive
same,outcome,[4],inactive
same,outcome,[5],inactive
same,outcome,[6],inactive
same,outcome,[7],inactive
same,outcome,[8],inactive
CC(C)=CC1C(C(=O)OCN2C(=O)C3=C(CCCC3)C2=O)C1(C)C (stereo not given),AC50,[1],50 µM (active)
same,outcome,[2],inactive
same,outcome,[3],inactive
same,outcome,[4],inactive
same,outcome,[5],inactive
same,outcome,[6],inactive
same,outcome,[7],inactive
same,outcome,[8],inactive
CCOP(=S)(OCC)Oc1cc(C)nc(C(C)C)n1,AC50,[1],33 µM (active)
same,outcome,[2],inactive
same,outcome,[3],inactive
same,outcome,[4],inactive
same,outcome,[5],inactive
same,outcome,[6],inactive
same,outcome,[7],inactive
same,outcome,[8],inactive
